Results reported in PubChem BioAssay (NCI).
The panel holds about 83,000 compounds, 20% with a hit somewhere; the sample as a whole holds those more often.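 Plates (96-well) were seeded with cells, treated with compound at one concentration, and incubated for 48 hours before percent growth was determined.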 Values without a mark were called inactive. Activity calls are given as the source filed them. The calls were made as follows: active = growth percent below 10; inactive = the rest.

Experiments:
Experiment in all cases: NCI-60 one-dose screen, 48 h (100 = growth as untreated, 0 = no growth, -100 = all killed)
Conditions in all cases: 10 µM unless noted
NCI-H23 lung = test system: NCI-H23 lung
NCI-H226 lung = test system: NCI-H226 lung
NCI-H322M lung = test system: NCI-H322M lung
HOP-62 NSCLC = test system: HOP-62 NSCLC
HOP-92 NSCLC = test system: HOP-92 NSCLC
NCI-H522 lung = test system: NCI-H522 lung
A549/ATCC NSCLC = test system: A549/ATCC NSCLC
786-0 renal = test system: 786-0 renal
DU-145 prostate = test system: DU-145 prostate
K-562 leukemia = test system: K-562 leukemia
MALME-3M melanoma = test system: MALME-3M melanoma
MDA-MB-231 breast = test system: MDA-MB-231 breast
RXF 393 renal = test system: RXF 393 renal
SF-268 CNS = test system: SF-268 CNS
SF-295 CNS = test system: SF-295 CNS
SF-539 CNS = test system: SF-539 CNS
UACC-257 melanoma = test system: UACC-257 melanoma
M14 melanoma = test system: M14 melanoma
NCI-H460 lung = test system: NCI-H460 lung
COLO 205 colon = test system: COLO 205 colon

Structure (SMILES) | growth (NCI-H23 lung) | growth (NCI-H226 lung) | growth (NCI-H322M lung) | growth (HOP-62 NSCLC) | growth (HOP-92 NSCLC) | growth (NCI-H522 lung) | growth (A549/ATCC NSCLC) | growth (786-0 renal) | growth (DU-145 prostate) | growth (K-562 leukemia) | growth (MALME-3M melanoma) | growth (MDA-MB-231 breast) | growth (RXF 393 renal) | growth (SF-268 CNS) | growth (SF-295 CNS) | growth (SF-539 CNS) | growth (UACC-257 melanoma) | growth (M14 melanoma) | growth (NCI-H460 lung) | growth (COLO 205 colon)
c1ccc(-c2oc3ccccc3c2-c2ccccc2)cc1 | 90.2% | 88.3% | 95.8% | 105% | 89.5% | 83% | 97.2% | 98.8% | 115% | 67.7% | 110% | 100% | 99.1% | 109% | 104% | 98.5% | 111% | 102% |  | 
NC(N)=N/N=C(/c1ccccc1)c1ccc(N)cc1 | 101% | 89.6% | 91.2% | 100% |  | 88.5% | 99.5% | 105% | 116% | 113% | 122% | 103% | 108% | 115% |  | 103% | 92.7% | 104% | 110% | 
C=C1C(=O)O[C@H]2[C@H]1CC/C(COC(=O)/C=C\C(=O)NCc1ccc(Cn3c(=O)sn(CCCI)c3=O)cc1)=C\CC[C@@]1(C)O[C@@H]21 | -72.1% (active) | -77% (active) | 17.3% | -36% (active) | -68.6% (active) | -56.1% (active) | -0.92% (active) | -76.9% (active) | -90.4% (active) | -10.1% (active) | -94.2% (active) | -83.3% (active) |  | -81.7% (active) | 58% | -98.7% (active) | -53.7% (active) |  |  | -52.7% (active)
CN1CCN(c2ccc3nc(/N=C/c4ccc5sc(-c6ccc([N+](=O)[O-])cc6)nc5c4)sc3c2)CC1 | 99.4% | 97.9% | 105% | 120% | 111% | 95% | 98.6% | 101% | 106% | 90.6% | 96.7% | 112% | 129% | 111% | 96% | 93.4% | 101% | 104% |  | 
CCOC(=O)N1CCc2c(sc3c2C(=O)N[C@H](c2ccc(OC)cc2)N3)C1 | 103% | 94.7% | 105% |  | 92.6% | 76% | 85.4% | 97.8% | 113% |  | 96.7% | 104% | 113% | 101% | 97% | 100% | 86.6% | 94.7% | 104% | 
C[C@@H]1CC[C@@H]2[C@@H]1[C@H](OC(=O)/C=C/c1ccccc1)[C@]1(CCCOCCOCCOCCOC(=O)CCCC[C@@H]3SC[C@@H]4NC(=O)N[C@@H]43)C[C@@H](OC(=O)CO)[C@@]2(C)O1 | 102% | 105% | 92.6% |  | 108% | 85% |  | 97.6% | 103% |  | 99.6% | 106% | 108% | 102% | 107% | 103% | 109% |  | 106% | 112%
CC(/C=N/NC(=O)c1cc(-c2ccco2)[nH]n1)=C\c1ccccc1 | 93% | 88.5% | 93.3% |  | 57.6% | 110% | 105% | -91.2% (active) | 101% | 86.6% | 91.3% | 102% |  | 93.9% | 69.9% | 102% | 89.9% | 95% | 127% | 
O=[N+]([O-])c1ccc(-c2cc3c(Nc4ccc(OCc5cccc(Cl)c5)c(Cl)c4)ncnc3s2)cc1 | 78.7% | 92.2% | 82.4% |  | 80.3% | 49.9% | 29.4% | 88.3% | 70.4% |  | 61.2% | 81.6% | 85.3% | 76.1% | 59.6% | 84% | 58.6% | 35.9% | 32% | 
Cc1cc(C(c2ccccc2)c2ccccc2)ccc1NS(=O)(=O)c1ccccc1 | 86.2% | 102% | 119% |  | 95.8% | 83.7% | 87.9% | 102% | 102% | 65.1% | 130% | 88.5% | 102% | 85.9% | 109% | 98.4% | 118% | 108% |  | 
COc1ccc(-c2nc3sc4c(c3c(=O)[nH]2)CCCC4)c2ccccc12 | 32.6% | 50.8% | 37.6% |  | 12.3% | 1.5% (active) | 15.8% | 10.6% | 0.642% (active) | 5.12% (active) | 41.8% | 10.5% | 17.3% | 24.6% | -18.7% (active) | -57.7% (active) | 56.8% |  | 0.61% (active) | -32.9% (active)
COc1cc(CNC(=O)/C=C/C=C/c2ccc3c(c2)OCO3)ccc1OCc1cn(-c2ccc(Cl)c(Cl)c2)nn1 | -34.1% (active) | 31.2% | 21.6% |  | -14.7% (active) | 5.67% (active) | 2.23% (active) | -40.6% (active) | -32.3% (active) | 5.49% (active) | -54.7% (active) | 5.5% (active) | -24% (active) | 18% | -39% (active) | 74.4% | -17.4% (active) | -30.4% (active) | -57.5% (active) | 
COc1cc(C(=O)/C=C/c2c(C(F)(F)F)nc3ccccn23)cc(OC)c1OC | -50.3% (active) | -25.5% (active) | 8.14% (active) |  | 2.54% (active) | -51.4% (active) |  | -60.9% (active) | -25.8% (active) | -9.61% (active) | 7.53% (active) | 13.9% | -68.8% (active) | -36.1% (active) | -14.9% (active) | -92.8% (active) | -9.93% (active) |  | -44.4% (active) | 
O=C1NC(=S)S/C1=C\N1N=C(c2ccc(Cl)cc2)CC1c1ccc(F)cc1 (stereo not given) | 91.3% | 83.9% | 99.1% |  | 104% | 76.1% | 84.1% | 94% | 98.5% | 59.8% | 83.7% | 80.9% | 73.8% | 85.9% | 92.4% | 89.5% | 107% | 87.7% | 95.8% | 
Cc1ccc(Nc2ccc(Nc3ccc(C)cc3S(=O)(=O)O)c3c2C(=O)c2ccccc2C3=O)c(S(=O)(=O)O)c1 | 97.2% | 96.9% | 90% |  | 99% | 93.3% | 112% | 111% | 102% | 100% | 101% | 95.6% | 107% | 103% | 101% | 102% | 112% | 88% | 102% | 
COc1ccc(/C=N/NC(=O)Cn2c(-c3ccc(S(C)(=O)=O)cc3)nc3cc(Cl)ccc32)cc1 | 29.9% | 57.1% | 51.4% |  | 49.3% | 2.78% (active) | 17.4% | 39.2% | 14.2% | 6.93% (active) | 65.8% | 12.9% | 14.9% | 45.2% | 13.4% | -14.1% (active) | 64.4% | 13.5% | 7.74% (active) | 
N#Cc1c(NC(=O)c2ccccc2I)sc2c1CCCC2 | 73.4% | 41.7% | 88.5% |  | 71.6% | 24.6% | 53.6% | 52.2% | 62.9% | 14.8% | 60.9% | 54.7% | -10.4% (active) | 58.1% | 21.1% | 22.9% | 60.7% | 16.3% | 17.8% | 
O=C1/C(=C/c2ccccc2[N+](=O)[O-])COc2ccc(O)c(O)c21 | -4.09% (active) | -8.66% (active) | 33.3% |  | -9.78% (active) | -45.2% (active) | 30.8% | 10.6% | 2.13% (active) | 4.47% (active) | -31.6% (active) | -16.7% (active) |  | 0.467% (active) | 58.3% | -69.4% (active) | -8.55% (active) |  | 0.563% (active) | -32.6% (active)
